According to PubChem BioAssay (EPA / NIEHS):
Activity calls are given as the source filed them. The calls were made as follows: active = hit-call score of the fitted dose curve at least 0.9, where 1 is the maximum; inactive = score below 0.9.

Tests used:
[1] = ATG_CRE_CIS: Attagene CIS-FACTORIAL HepG2 Assay for human cAMP Responsive Element (CRE) binding protein 3 (AID 2282926); conditions: HepG2 CRE cis-reporter, Attagene multiplexed mRNA; actives raise or lower the signal
Method in brief: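 Transfected HepG2 were treated for 24 hours, then RNA was extracted and reporter cDNA amplified with sequence-specific primers. Labelled fragments were separated by capillary electrophoresis, and the CRE signal was fitted bidirectionally with DMSO as baseline.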

[2] = target: CCAAT/enhancer-binding protein beta (Homo sapiens) (UniProt P17676); test: ATG_C_EBP_CIS: Attagene CIS-FACTORIAL HepG2 Assay for human CCAAT/Enhancer Binding Protein (C/EBP) beta (AID 2282927); conditions: HepG2 Attagene cis-factorial transcription factor reporter; actives raise or lower the signal
CCAAT/enhancer-binding protein beta (Homo sapiens), sequence (P17676 whole entry, looked up, the tested form may be a part): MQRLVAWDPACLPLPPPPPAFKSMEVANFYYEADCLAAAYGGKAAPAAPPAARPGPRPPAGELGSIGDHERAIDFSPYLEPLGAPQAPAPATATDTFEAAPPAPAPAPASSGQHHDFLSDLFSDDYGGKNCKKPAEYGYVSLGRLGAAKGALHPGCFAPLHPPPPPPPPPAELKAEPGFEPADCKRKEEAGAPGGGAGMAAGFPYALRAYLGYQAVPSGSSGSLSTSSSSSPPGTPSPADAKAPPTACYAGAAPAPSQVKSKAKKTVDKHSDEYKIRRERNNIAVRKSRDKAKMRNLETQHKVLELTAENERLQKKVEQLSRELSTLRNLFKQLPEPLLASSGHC
Method in brief: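 Endogenous C/EBPb-driven reporter transcripts measured in transfected human HepG2 cells at 24 h via RT-PCR and capillary electrophoresis of labelled fragments. Activity fitted in both directions relative to DMSO baseline.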

[3] = ATG_CMV_CIS: Attagene CIS-FACTORIAL HepG2 Assay for human CMV (Internal Marker) (AID 2282928); conditions: HepG2 CMV promoter reporter, transcription factor profiling; actives raise or lower the signal;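 also: endpoint acts as a background internal control marker rather than a target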
Method in brief: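 CMV internal-marker background readout in transiently transfected HepG2 cells bearing cis-regulated reporter units. Reporter mRNA is measured 24 h after dosing by RT-PCR and capillary electrophoresis, with bidirectional fitting against DMSO.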

[4] = ATG_DR4_LXR_CIS: Attagene CIS-FACTORIAL HepG2 Assay for human Liver X Receptor (LXR), DR4 submotif (AID 2282929); conditions: HepG2 Attagene DR4 cis-reporter, mRNA transcription; actives raise or lower the signal
Method in brief: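 After transient transfection with multiplexed cis-promoter reporter units, HepG2 cells received test chemicals for 24 h. Reporter mRNA induction, detected by fluorescence after RT-PCR and capillary electrophoresis, was scored relative to DMSO.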

[5] = target: Aryl hydrocarbon receptor (Homo sapiens) (UniProt P35869); test: ATG_Ahr_CIS: Attagene CIS-FACTORIAL HepG2 Assay for human Aryl Hydrocarbon Receptor (Ahr) (AID 2282930); conditions: HepG2 AhR cis-factorial reporter transcription; actives raise or lower the signal
Aryl hydrocarbon receptor (Homo sapiens), sequence (P35869 whole entry, looked up): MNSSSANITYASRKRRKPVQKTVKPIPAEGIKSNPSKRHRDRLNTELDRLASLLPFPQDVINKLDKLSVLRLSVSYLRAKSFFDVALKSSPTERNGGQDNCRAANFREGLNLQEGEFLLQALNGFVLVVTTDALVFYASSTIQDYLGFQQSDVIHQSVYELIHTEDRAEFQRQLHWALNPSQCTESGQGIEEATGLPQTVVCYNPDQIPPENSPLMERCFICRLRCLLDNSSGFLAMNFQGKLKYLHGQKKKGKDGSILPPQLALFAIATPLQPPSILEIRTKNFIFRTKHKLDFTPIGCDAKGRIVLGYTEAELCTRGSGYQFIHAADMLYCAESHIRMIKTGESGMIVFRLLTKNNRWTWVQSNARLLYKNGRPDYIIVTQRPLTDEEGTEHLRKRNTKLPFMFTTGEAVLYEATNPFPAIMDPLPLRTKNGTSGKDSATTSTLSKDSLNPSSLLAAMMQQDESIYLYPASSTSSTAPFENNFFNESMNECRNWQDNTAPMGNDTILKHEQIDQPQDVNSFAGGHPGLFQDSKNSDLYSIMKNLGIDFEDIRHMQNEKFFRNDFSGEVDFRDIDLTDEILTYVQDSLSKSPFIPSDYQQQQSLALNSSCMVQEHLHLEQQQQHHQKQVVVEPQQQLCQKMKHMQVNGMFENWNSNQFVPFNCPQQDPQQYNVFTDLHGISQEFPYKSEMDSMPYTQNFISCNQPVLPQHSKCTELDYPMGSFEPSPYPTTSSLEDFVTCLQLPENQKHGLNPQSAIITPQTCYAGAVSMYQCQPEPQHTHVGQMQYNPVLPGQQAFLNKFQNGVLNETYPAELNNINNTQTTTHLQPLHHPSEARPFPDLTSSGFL
Method in brief: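 Reporter mRNA levels, quantified by RT-PCR and fluorescent capillary electrophoresis, reflect endogenous AhR transcriptional activity in HepG2 cells carrying transfected cis-promoter reporter constructs. Readout at 24 h post-dose; gain or loss fitted against DMSO baseline.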

[6] = ATG_AP_2_CIS: Attagene CIS-FACTORIAL HepG2 Assay for human Activator Protein 2 (AP-2) (AID 2282932); conditions: HepG2 AP-2 cis-reporter, Attagene transcription factor profiling; actives raise or lower the signal
Method in brief: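 HepG2, transient MRTU transfection, cis-regulated reporters; 24 h compound exposure; RNA isolated, RT-PCR, 6-FAM labelling, HpaI digest, CE fluorescence. DMSO = negative control/baseline, bidirectional fit.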

[7] = ATG_BRE_CIS: Attagene CIS-FACTORIAL HepG2 Assay for human Bone Morphogenetic Protein (BMP) Response Element (BRE) (AID 2282933); conditions: HepG2 BMP response element reporter, Attagene transcription factor profiling; actives raise or lower the signal
Method in brief: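 Fluorescence-labelled reporter cDNA fragments, separated by capillary electrophoresis, gave the signal for this component of a 52-readout multiplex. HepG2 cells were transfected, exposed to chemicals for 24 h, and compared with DMSO using bidirectional fitting.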

[8] = target: Retinoic acid receptor alpha (Homo sapiens) (UniProt P10276); test: ATG_DR5_RAR_CIS: Attagene CIS-FACTORIAL HepG2 Assay for human Retinoic Acid Receptor Alpha (RARE), DR5 submotif (AID 2282934); conditions: HepG2 Attagene cis-factorial RARE DR5 reporter, mRNA; actives raise or lower the signal
Retinoic acid receptor alpha (Homo sapiens), sequence (P10276 whole entry, looked up): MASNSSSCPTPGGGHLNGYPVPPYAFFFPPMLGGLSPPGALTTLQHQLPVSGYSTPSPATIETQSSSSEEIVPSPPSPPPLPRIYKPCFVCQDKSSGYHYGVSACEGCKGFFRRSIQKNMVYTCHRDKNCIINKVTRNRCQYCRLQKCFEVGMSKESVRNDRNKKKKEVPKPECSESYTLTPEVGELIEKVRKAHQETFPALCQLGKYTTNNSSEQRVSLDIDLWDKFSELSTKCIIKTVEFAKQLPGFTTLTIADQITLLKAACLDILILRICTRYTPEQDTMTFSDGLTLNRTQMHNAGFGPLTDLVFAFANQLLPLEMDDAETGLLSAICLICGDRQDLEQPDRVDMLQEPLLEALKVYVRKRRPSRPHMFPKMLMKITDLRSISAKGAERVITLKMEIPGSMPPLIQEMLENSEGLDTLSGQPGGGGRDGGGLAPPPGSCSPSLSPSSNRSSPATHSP
Method in brief: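 Reporter transcripts from a DR5-regulated unit, measured via RT-PCR plus capillary electrophoresis, reflect endogenous RAR activity in transiently transfected human HepG2 liver cells. Exposure lasted 24 h; gain or loss of signal scored against DMSO.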

[9] = target: Transcription factor E2F1 (Homo sapiens) (UniProt Q01094); test: ATG_E2F_CIS: Attagene CIS-FACTORIAL HepG2 Assay for human E2F Transcription Factor 1 (AID 2282935); conditions: HepG2 Attagene cis-reporter, E2F reporter RNA transcripts; actives raise or lower the signal
Transcription factor E2F1 (Homo sapiens), sequence (Q01094 whole entry, looked up): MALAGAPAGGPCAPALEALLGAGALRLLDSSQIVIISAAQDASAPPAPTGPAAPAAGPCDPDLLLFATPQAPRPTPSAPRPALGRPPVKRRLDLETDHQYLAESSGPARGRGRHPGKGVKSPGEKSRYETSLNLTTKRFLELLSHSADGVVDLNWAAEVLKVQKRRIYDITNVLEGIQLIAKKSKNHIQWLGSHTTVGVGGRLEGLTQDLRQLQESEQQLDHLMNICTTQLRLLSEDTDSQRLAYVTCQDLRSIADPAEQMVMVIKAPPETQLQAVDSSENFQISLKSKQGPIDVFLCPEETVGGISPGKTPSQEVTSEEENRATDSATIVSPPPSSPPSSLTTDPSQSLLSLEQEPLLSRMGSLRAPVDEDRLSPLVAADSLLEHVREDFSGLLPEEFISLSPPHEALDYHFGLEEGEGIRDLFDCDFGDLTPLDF
Method in brief: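 Cis-element reporter mRNA induction in transiently transfected HepG2, 24 h exposure. Activity fitted in both directions relative to DMSO negative control.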

[10] = ATG_E_Box_CIS: Attagene CIS-FACTORIAL HepG2 Assay for human Enhancer Box (E-box) (AID 2282936); conditions: HepG2 E-box cis-reporter transcription, actives raise or lower the signal
Method in brief: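 Cells: HepG2 (human liver), transient MRTU transfection. Exposure 24 h. RNA → oligo(dT) RT → PCR → 6-FAM label → HpaI → CE. Activity fitted both directions relative to DMSO.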

[11] = ATG_M_61_CIS: Attagene CIS-FACTORIAL HepG2 Assay for M61 Transcription Factor (Internal Marker) (AID 2282937); conditions: HepG2 Attagene CIS-FACTORIAL M61 internal marker reporter; actives raise or lower the signal
Method in brief: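 Using transiently transfected HepG2 liver cells, reporter transcript levels were assessed 24 h post-dosing by RT-PCR and capillary electrophoresis. Changes in either direction were fitted relative to DMSO controls.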

[12] = ATG_EGR_CIS: Attagene CIS-FACTORIAL HepG2 Assay for human Early Growth Response 1 (EGR1) (AID 2282938); conditions: HepG2 Attagene CIS-FACTORIAL EGR reporter mRNA; actives raise or lower the signal
Method in brief: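 Fluorescent capillary-electrophoresis signal of reporter cDNA fragments serves as read-out. HepG2 cells bear transiently transfected cis-promoter reporter units and are exposed 24 h; gain- or loss-of-signal is fitted against DMSO.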

[13] = ATG_M_19_CIS: Attagene CIS-FACTORIAL HepG2 Assay for M19 Transcription Factor (Internal Marker) (AID 2282939); conditions: HepG2 Attagene CIS-FACTORIAL M19 internal marker reporter; actives raise or lower the signal
Method in brief: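 HepG2, MRTU transient transfection, 24 h dosing. Total RNA → RT-PCR → 6-FAM primer extension → HpaI digest → CE fluorescence. Bidirectional curve fit, DMSO negative control.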

[14] = ATG_Ets_CIS: Attagene CIS-FACTORIAL HepG2 Assay for human Erythroblast Transformation Specific (ETS) (AID 2282941); conditions: HepG2 ETS cis-reporter transcription, actives raise or lower the signal
Method in brief: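 HepG2 cells transfected with multiple cis-regulated reporter units measuring endogenous ETS-driven transcription, 24 h after dosing. Reporter mRNA quantified by RT-PCR with capillary electrophoresis; bidirectional fit relative to DMSO.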

[15] = target: Hepatocyte nuclear factor 3-beta (Homo sapiens) (UniProt Q9Y261); test: ATG_FoxA2_CIS: Attagene CIS-FACTORIAL HepG2 Assay for human Forkhead box A2 (FOXA2) (AID 2282942); conditions: HepG2 cis-reporter transcription factor activity, 24 h; actives raise or lower the signal
Hepatocyte nuclear factor 3-beta (Homo sapiens), sequence (Q9Y261 whole entry, looked up, the tested form may be a part): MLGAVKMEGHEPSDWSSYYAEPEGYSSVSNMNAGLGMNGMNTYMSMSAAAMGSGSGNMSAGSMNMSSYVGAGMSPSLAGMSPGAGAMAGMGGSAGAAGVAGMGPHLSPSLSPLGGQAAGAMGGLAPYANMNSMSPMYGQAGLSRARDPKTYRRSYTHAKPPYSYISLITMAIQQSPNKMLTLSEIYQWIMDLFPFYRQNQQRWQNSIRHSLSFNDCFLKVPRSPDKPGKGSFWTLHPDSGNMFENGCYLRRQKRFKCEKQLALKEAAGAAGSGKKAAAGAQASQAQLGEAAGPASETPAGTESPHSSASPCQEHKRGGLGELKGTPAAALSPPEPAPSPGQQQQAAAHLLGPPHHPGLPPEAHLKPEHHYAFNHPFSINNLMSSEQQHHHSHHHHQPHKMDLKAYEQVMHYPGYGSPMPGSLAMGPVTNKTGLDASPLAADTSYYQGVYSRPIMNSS
Method in brief: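 Fluorescence signal of reporter cDNA fragments, separated by capillary electrophoresis, reflects endogenous transcription factor activity in transfected HepG2 after 24 h. Both increases and decreases fitted against DMSO.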

[16] = ATG_GATA_CIS: Attagene CIS-FACTORIAL HepG2 Assay for human GATA Binding Protein (AID 2282944); conditions: HepG2 GATA cis-element reporter, Attagene multiplex mRNA; actives raise or lower the signal
Method in brief: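 Cells: HepG2, transiently transfected with cis-regulated reporter transcription units. Exposure: 24 h. Detection: RT-PCR plus capillary electrophoresis of FAM-labeled fragments. Analysis: bidirectional, DMSO as baseline.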

[17] = ATG_GLI_CIS: Attagene CIS-FACTORIAL HepG2 Assay for human Zinc Finger Protein GLI1 (AID 2282945); conditions: HepG2, Attagene cis-factorial reporter mRNA, GLI element; actives raise or lower the signal
Method in brief: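 Bidirectional curve fits relative to DMSO, using reporter mRNA levels from RT-PCR plus capillary electrophoresis. Cells were HepG2 transiently carrying cis-regulated reporter constructs, harvested 24 h after dosing.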

[18] = ATG_ERE_CIS: Attagene CIS-FACTORIAL HepG2 Assay for Estrogen Response Element (ERE) (AID 2282940); conditions: HepG2 ERE cis-reporter, Attagene RNA transcript; actives raise or lower the signal
Method in brief: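 After a 24 h chemical treatment, RNA from reporter-transfected HepG2 cells is reverse-transcribed, PCR-amplified and fluorescently labelled. Fragments separated by capillary electrophoresis give reporter signal; DMSO serves as negative control.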

[19] = ATG_FoxO_CIS: Attagene CIS-FACTORIAL HepG2 Assay for human Forkhead box O (FoxO) (AID 2282943); conditions: HepG2 Attagene cis-reporter, FoxO element, mRNA; actives raise or lower the signal
Method in brief: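 Endogenous transcription factor activity read from multiplexed cis-promoter reporter transcripts in transiently transfected HepG2, 24 h after dosing. Reporter RNA measured via RT-PCR plus capillary electrophoresis of FAM-labeled products; gain or loss relative to DMSO.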

[20] = ATG_AP_1_CIS: Attagene CIS-FACTORIAL HepG2 Assay for human Activator Protein 1 (AP-1) (AID 2282931); conditions: HepG2 Attagene cis-factorial AP-1 reporter mRNA; actives raise or lower the signal
Method in brief: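 After 24 h incubation with test chemical, RNA from transfected HepG2 cells was reverse-transcribed, amplified, fluorescently labelled and digested before capillary electrophoresis. Reporters were driven by cis-regulatory promoters; activity fitted bidirectionally versus DMSO.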

Measured: AC50

CC(O)C1CCCCC1 (stereo not drawn)
not listed: [18] | [19] | [20]
inactive: all other assays above

OCC(O)c1ccccc1 (stereo not drawn)
not listed: [20]
inactive: all other assays above

CC/C=C\CCOC(=O)CC
not listed: [7] | [8] | [18]
inactive: all other assays above

C=C(C)C(=O)OCCOC1CC2CC1C1C=CCC21 (stereo not drawn)
not listed: [13] | [18] | [20]
inactive: all other assays above

CC1CC(O)CC(C)(C)C1 (stereo not drawn)
not listed: [18] | [20]
inactive: all other assays above

FC(F)(F)COCC(F)(F)F
not listed: [4] | [7] | [9] | [18] | [19] | [20]
inactive: all other assays above

C=C(C#N)C(=O)OCC
active: [2] 154 µM
not listed: [4] | [13] | [15] | [18] | [19]
inactive: all other assays above

CC(C)(C)CC(C)(C)c1ccc(OCCOCC[N+](C)(C)Cc2ccccc2)cc1
active: [3] 14.8 µM | [20] 8.35 µM | [10] 12.3 µM
not listed: [4] | [13] | [18]
inactive: all other assays above

COC(CC(C)CCCC(C)(C)O)OC (stereo not drawn)
not listed: [4] | [18]
inactive: all other assays above

CCCCCCCCCC(C)C=O (stereo not drawn)
not listed: [4] | [13] | [18]
inactive: all other assays above

C#CC(C)N(C)C(=O)Nc1ccc(Cl)cc1 (stereo not drawn)
not listed: [7] | [9] | [18] | [20]
inactive: all other assays above

C=CC(C)(O)CCC=C(C)C (stereo not drawn)
not listed: [4] | [18]
inactive: all other assays above

COc1ccccc1N=Nc1c(S(=O)(=O)O)cc2cc(S(=O)(=O)O)cc(NC(C)=O)c2c1O
active: [5] 16.4 µM
not listed: [4] | [7] | [18]
inactive: all other assays above

CCCCCCCCN1CCCC1=O
active: [1] 151 µM
not listed: [4] | [18]
inactive: all other assays above
